This note sets out measurements from ChEMBL document CHEMBL1961873, “Compounds: GSK PKIS; Assays: Nanosyn kinase panel” (2012).

Test [1] deals with High affinity nerve growth factor receptor (Homo sapiens) (UniProt P04629). Conditions: at 1 µM.
The target in test [2] is BDNF/NT-3 growth factors receptor (Homo sapiens) (UniProt Q16620). Conditions: at 0.1 µM.
The target is the same in test [3]. Particulars: at 1 µM.
The target of test [4] is NT-3 growth factor receptor (Homo sapiens) (UniProt Q16288). Conditions: at 0.1 µM.
NT-3 growth factor receptor (Homo sapiens), sequence (Q16288 32-839 limits assumed): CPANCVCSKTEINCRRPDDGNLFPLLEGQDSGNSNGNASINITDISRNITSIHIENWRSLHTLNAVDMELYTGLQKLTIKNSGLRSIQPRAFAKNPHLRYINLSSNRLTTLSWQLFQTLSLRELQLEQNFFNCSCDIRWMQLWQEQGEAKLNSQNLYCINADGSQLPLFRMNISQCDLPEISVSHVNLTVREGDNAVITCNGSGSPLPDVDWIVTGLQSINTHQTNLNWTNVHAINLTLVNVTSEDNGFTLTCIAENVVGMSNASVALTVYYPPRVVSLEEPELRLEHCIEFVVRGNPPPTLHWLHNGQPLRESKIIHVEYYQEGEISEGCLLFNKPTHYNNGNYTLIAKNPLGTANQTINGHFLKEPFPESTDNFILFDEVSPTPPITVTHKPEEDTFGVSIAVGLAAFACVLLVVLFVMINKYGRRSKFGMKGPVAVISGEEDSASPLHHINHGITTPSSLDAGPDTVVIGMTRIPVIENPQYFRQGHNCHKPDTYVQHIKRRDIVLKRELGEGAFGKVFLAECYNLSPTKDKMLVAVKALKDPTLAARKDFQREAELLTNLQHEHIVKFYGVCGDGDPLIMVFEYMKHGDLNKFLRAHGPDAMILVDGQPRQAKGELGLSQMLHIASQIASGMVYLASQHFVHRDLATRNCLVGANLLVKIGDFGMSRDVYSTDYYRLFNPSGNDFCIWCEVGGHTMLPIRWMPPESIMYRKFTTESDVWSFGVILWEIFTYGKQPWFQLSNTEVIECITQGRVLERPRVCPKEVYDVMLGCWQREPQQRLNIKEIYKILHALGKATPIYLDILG
The target is the same in test [5]. Particulars: at 1 µM.
In test [6] the target is T1, Tyrosine-protein kinase TXK (Homo sapiens) (UniProt P42681).
T1 sequence (whole entry): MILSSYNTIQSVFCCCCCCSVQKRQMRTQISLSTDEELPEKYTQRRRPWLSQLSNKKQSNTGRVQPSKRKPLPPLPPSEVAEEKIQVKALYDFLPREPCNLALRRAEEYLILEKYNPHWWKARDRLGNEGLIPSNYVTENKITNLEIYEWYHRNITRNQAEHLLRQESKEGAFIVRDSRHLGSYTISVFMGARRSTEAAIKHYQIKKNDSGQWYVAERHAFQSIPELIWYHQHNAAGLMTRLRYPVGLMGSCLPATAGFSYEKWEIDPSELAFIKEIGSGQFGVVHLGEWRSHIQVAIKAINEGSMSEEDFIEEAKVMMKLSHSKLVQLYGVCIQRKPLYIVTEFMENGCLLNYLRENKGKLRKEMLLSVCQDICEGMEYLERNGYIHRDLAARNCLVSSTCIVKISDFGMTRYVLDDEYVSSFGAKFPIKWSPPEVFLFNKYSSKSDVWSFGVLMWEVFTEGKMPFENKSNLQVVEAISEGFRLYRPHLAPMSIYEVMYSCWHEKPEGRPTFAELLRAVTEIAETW
Conditions: at 0.1 µM.

Test [7] deals with T1, Tyrosine-protein kinase TXK (Homo sapiens). Particulars: at 1 µM.
Test [8] addresses Non-receptor tyrosine-protein kinase TYK2 (Homo sapiens) (UniProt P29597). Conditions: at 0.1 µM.
Test [9] concerns the target T2, Dual specificity protein kinase TTK (Homo sapiens) (UniProt P33981).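 Also: reported figures are mean TTK inhibition at 1 µM.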
T2 sequence (whole entry): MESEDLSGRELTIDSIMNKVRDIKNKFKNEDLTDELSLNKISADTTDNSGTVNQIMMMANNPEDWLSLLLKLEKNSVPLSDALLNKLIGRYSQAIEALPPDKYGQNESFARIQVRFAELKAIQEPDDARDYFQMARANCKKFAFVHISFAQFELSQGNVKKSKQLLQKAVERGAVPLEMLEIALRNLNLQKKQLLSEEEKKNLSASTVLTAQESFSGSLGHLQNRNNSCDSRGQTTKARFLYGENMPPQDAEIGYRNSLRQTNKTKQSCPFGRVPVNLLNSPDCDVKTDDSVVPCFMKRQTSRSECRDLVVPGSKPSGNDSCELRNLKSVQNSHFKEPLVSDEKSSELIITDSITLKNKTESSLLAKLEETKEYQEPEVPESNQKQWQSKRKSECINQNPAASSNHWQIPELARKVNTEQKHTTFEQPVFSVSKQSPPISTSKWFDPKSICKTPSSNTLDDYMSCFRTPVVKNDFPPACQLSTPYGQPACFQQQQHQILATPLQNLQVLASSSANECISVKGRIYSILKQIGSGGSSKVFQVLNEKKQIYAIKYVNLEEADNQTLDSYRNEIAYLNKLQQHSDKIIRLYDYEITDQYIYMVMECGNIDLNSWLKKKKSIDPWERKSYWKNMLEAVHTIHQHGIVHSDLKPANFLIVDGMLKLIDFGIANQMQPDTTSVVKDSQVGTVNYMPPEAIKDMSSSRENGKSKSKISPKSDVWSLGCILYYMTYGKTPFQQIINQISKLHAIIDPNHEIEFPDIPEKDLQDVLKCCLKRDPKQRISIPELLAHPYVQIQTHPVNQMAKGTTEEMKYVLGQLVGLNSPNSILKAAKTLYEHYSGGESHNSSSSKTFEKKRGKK
Particulars: at 1 µM.

The target of test [10] is T3, Aurora kinase A (Homo sapiens) (UniProt O14965).
T3 sequence (whole entry): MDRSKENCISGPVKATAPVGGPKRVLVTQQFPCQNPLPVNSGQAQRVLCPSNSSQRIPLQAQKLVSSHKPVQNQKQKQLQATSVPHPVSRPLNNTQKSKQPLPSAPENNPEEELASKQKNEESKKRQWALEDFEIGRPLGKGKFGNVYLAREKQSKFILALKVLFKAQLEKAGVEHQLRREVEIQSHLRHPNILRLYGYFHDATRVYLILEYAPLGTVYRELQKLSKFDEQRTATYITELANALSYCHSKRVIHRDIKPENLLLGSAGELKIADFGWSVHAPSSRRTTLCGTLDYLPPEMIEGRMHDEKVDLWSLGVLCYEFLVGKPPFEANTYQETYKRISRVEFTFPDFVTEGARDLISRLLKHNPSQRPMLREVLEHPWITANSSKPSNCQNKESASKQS
Conditions: at 0.1 µM.

For test [11], the target named is T3, Aurora kinase A (Homo sapiens). Particulars: at 1 µM.
Test [12] deals with Aurora kinase B (Homo sapiens) (UniProt Q96GD4). Particulars: at 0.1 µM.
For test [13] the target is unchanged. Conditions: at 1 µM.
Test [14] addresses T4, Aurora kinase C (Homo sapiens) (UniProt Q9UQB9).
T4 sequence (whole entry): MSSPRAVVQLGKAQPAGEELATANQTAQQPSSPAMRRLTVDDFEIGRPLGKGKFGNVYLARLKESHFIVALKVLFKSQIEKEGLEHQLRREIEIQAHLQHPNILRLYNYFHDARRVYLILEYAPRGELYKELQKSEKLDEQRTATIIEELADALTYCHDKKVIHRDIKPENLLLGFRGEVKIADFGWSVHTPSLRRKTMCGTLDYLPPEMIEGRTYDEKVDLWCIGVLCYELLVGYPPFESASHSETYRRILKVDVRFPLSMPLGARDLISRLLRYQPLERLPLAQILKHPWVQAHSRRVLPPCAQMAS
Conditions: at 0.1 µM.

In test [15] the target is T4, Aurora kinase C (Homo sapiens). Conditions: at 1 µM.
Test [16] concerns the target Serine/threonine-protein kinase 10 (Homo sapiens) (UniProt O94804). Particulars: at 0.1 µM.
The target is the same in test [17]. Particulars: at 1 µM.
Test [18] has as its target T5, Mitogen-activated protein kinase kinase kinase kinase 2 (Homo sapiens) (UniProt Q12851).
T5 sequence (whole entry): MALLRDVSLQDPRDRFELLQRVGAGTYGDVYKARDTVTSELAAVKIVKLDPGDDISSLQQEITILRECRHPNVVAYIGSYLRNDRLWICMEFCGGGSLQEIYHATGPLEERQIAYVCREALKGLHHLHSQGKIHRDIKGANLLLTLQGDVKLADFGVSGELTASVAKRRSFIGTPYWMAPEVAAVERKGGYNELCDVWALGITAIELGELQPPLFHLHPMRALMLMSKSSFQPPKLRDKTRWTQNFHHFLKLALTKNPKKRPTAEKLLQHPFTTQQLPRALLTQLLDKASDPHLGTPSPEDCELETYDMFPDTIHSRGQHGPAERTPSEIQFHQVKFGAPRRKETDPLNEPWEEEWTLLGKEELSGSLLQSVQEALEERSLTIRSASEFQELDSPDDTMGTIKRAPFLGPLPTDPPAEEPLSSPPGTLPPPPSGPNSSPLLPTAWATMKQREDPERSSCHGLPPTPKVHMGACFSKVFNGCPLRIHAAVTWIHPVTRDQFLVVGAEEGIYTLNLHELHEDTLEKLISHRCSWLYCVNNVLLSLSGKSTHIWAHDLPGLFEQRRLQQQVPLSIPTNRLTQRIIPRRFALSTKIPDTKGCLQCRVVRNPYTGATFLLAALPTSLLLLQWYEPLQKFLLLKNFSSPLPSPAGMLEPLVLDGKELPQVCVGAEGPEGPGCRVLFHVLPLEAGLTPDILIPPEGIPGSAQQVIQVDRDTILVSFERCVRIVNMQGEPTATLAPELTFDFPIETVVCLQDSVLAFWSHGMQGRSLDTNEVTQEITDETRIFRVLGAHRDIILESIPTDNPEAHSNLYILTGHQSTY
Particulars: at 0.1 µM.

For test [19], the target named is T5, Mitogen-activated protein kinase kinase kinase kinase 2 (Homo sapiens). Conditions: at 1 µM.
Test [20] concerns the target Mitogen-activated protein kinase kinase kinase kinase 4 (Homo sapiens) (UniProt O95819). Particulars: at 0.1 µM.

The structures appear in SMILES notation.

Serine/threonine-protein kinase 10 (Homo sapiens), sequence (O94804 whole entry, looked up): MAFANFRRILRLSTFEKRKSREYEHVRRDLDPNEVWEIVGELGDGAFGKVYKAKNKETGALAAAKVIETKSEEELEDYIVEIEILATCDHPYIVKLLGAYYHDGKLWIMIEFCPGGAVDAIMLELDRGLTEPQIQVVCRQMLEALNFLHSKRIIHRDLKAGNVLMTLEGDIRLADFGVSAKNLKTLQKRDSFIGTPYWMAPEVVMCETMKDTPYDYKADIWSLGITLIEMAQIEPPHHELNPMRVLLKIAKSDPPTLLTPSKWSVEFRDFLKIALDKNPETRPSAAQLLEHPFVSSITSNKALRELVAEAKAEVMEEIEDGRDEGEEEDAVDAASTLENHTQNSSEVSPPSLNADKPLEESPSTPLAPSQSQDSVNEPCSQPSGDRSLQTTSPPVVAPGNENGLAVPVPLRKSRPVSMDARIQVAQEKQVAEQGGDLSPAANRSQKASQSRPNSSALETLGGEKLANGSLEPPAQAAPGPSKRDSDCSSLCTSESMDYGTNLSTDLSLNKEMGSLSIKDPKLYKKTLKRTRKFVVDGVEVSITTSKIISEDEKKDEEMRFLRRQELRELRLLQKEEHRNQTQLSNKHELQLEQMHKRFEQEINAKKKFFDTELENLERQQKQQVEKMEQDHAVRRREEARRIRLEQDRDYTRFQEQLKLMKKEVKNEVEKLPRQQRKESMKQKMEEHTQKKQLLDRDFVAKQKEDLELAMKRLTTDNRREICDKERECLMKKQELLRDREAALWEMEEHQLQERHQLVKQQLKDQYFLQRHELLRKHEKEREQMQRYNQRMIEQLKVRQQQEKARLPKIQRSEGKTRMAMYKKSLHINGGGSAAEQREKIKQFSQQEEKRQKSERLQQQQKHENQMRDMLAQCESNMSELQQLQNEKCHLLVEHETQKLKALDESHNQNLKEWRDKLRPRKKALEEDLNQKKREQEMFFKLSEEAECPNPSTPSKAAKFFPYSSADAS
Mitogen-activated protein kinase kinase kinase kinase 4 (Homo sapiens), sequence (O95819 2-1239 limits assumed): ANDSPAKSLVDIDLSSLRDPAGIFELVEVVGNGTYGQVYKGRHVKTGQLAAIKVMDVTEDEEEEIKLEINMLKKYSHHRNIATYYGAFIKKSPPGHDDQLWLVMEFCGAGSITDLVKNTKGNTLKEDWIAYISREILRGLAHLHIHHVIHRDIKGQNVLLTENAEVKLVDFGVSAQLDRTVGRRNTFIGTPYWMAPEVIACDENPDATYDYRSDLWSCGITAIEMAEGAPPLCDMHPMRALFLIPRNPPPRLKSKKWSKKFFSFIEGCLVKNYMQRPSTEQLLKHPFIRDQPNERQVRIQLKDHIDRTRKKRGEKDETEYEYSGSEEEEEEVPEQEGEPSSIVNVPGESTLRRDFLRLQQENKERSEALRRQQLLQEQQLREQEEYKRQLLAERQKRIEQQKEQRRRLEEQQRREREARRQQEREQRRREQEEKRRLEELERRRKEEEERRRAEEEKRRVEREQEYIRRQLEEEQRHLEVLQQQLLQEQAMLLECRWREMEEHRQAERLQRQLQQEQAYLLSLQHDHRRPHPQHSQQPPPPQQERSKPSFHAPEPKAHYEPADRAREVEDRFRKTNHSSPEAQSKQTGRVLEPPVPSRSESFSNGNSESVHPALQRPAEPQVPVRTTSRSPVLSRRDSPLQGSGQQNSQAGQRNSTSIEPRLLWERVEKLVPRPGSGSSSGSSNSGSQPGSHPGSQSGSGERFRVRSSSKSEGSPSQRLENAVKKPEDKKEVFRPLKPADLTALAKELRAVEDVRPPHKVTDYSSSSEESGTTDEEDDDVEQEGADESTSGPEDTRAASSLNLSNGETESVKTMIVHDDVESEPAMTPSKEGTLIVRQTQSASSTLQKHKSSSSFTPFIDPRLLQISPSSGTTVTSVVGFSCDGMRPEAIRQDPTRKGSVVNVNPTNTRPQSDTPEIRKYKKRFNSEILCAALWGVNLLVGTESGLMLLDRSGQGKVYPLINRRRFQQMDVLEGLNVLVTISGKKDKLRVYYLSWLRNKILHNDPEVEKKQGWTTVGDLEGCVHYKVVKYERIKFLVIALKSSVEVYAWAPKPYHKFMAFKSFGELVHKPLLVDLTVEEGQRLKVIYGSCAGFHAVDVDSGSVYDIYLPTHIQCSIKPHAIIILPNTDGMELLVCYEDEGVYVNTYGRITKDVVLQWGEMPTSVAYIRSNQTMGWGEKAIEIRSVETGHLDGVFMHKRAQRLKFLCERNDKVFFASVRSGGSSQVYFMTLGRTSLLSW
High affinity nerve growth factor receptor (Homo sapiens), sequence (P04629 33-796 limits assumed): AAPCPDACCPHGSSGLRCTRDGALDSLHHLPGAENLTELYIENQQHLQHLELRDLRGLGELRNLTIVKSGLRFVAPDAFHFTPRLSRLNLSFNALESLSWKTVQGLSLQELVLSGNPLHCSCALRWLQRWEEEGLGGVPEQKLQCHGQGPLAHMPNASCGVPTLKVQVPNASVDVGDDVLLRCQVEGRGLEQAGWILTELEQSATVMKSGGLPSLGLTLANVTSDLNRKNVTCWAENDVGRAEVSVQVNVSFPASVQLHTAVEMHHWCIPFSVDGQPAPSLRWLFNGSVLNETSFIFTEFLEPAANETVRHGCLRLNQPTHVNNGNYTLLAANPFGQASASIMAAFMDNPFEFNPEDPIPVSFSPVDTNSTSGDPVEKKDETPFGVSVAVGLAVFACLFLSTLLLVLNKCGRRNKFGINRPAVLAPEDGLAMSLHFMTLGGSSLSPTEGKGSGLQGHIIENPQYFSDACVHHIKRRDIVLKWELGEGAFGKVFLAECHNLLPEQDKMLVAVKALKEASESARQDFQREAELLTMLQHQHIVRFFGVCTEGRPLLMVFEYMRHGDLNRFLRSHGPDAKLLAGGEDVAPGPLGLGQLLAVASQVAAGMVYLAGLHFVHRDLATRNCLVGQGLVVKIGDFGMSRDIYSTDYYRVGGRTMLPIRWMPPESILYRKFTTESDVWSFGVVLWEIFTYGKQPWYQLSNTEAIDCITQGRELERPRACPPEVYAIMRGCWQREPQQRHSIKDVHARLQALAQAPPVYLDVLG
Non-receptor tyrosine-protein kinase TYK2 (Homo sapiens), sequence (P29597 whole entry): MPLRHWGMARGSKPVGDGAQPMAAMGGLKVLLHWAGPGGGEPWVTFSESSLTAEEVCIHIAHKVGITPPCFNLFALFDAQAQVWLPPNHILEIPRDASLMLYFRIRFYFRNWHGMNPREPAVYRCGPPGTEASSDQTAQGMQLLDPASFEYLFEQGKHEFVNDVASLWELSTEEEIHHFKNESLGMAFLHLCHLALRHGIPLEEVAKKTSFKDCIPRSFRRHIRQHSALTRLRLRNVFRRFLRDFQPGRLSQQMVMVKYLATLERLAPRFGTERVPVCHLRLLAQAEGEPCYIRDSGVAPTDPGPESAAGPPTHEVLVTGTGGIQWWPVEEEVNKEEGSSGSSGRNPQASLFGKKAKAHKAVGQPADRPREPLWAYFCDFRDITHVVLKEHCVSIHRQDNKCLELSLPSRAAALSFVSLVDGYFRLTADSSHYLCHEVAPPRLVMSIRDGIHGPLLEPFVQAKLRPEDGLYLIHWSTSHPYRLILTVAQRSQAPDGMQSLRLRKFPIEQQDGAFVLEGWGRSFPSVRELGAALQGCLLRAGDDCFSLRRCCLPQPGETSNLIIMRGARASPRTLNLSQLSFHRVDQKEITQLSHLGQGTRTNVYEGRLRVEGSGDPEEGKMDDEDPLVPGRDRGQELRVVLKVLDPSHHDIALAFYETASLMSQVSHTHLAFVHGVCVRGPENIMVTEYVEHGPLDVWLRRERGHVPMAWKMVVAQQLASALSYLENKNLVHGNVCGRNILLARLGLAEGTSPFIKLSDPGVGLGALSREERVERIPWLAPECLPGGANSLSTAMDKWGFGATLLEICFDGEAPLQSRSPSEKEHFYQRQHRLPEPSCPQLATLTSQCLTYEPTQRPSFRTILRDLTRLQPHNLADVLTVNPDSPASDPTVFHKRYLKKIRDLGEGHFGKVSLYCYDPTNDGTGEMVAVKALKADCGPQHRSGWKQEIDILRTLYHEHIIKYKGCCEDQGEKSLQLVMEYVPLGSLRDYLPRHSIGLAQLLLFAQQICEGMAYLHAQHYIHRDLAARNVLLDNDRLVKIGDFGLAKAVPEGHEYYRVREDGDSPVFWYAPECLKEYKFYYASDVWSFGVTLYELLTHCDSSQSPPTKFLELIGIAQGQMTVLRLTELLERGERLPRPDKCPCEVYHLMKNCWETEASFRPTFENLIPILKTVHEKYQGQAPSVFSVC

Usually inhibition stands for the drop in the measured response relative to a control, in per cent. In the case of `NS(=O)(=O)c1ccc(NC=C2C(=O)Nc3ccc4ncsc4c32)cc1`, the inhibition was found to be 68.8% in test [1]; 31.8% in test [2]; 80.2% in test [3]; 35.6% in [4]; 84.6% in test [5]; 4.55% in [6]. The inhibition came to 17.2% in test [7]; 11% in test [8]; 75.5% in [9]; 34.6% in test [10]; 90.4% in test [11]; 29.9% in test [12]. Besides, the inhibition in test [13] stood at 69.6%; in test [14] it was 28.4%; in test [15] it was 92.2%; in test [16] it was 6.33%; in test [17], 26.9%; in test [18] it was 27.2%. Also, the figures for the inhibition in test [19] and in [20] were 66.5% and 69.4%, respectively.
On to `CS(=O)(=O)CCNCc1nc(-c2ccc3ncnc(Nc4ccc(OCc5cccc(C(F)(F)F)c5)cc4)c3c2)cs1`, for which the inhibition came out at 5.08% in test [1]; 2.33% in test [2]; 12.1% in [3]; 1.39% in test [4]; 7.81% in [5]; 6.88% in [6]. For the same molecule, the inhibition in test [7] was 5.83%; in test [8] it was -3.62%; in [9], 2.16%; in test [10], 3.8%; in [11], 2.26%; in test [12], 4.85%. The inhibition in test [13] is 6.3%; in test [14], 5.42%; in test [15], 5.59%; in [16], 6.68%; in test [17] it was 10%; in test [18], -0.19%. For the same molecule, the figures for the inhibition in test [19] and in [20] were 3.96% and 1.73%, respectively.
Regarding `CCOc1nccc2c1nc(-c1nonc1N)n2CC`, the inhibition in [1] was 3.61%; in test [2], -0.99%; in test [3] it was 5.51%; in test [4], 1.31%; in test [5] it was 5.16%; in test [6] it was 4.89%. Besides, the inhibition in test [7] was 5.69%; in [8] it was -0.93%; in [9] it was 6.96%; in [10], 0.6%; in test [11], 8.92%; in [12], 5.61%. In addition, the inhibition was 8.46% in test [13]; 2.28% in [14]; -5.69% in test [15]; 11.5% in [16]; 19.9% in test [17]; 5.01% in [18]. For the same molecule, the values for the inhibition in [19] and in test [20] were 10.6% and 3.98%, respectively.
In the case of `N#Cc1c(NC(=O)c2ccccc2F)sc2c1CCCC2`, the inhibition in test [1] is -2.78%; in test [2] it was -1.85%; in test [3], -1.97%; in test [4] it was 0.83%; in [5], -1.95%; in [6], -0.16%. Also, the inhibition in test [7] was 1.71%; in test [8] it was 2.79%; in test [9], 1.13%; in test [10], -0.7%; in test [11], -2.59%; in test [12] it was -1.47%. For the same molecule, the inhibition in test [13] was 0.26%; in test [14], -2%; in [15], 0.91%; in test [16] it was -0.59%; in test [17] it was 4.2%; in test [18] it was 1.34%. Moreover, the inhibition was 2.61% in test [19] and -1.47% in test [20].
For `Cc1ccc2c(-c3ccnc(Nc4ccc5c(c4)OCCO5)n3)c(-c3ccc(C(F)(F)F)cc3)nn2n1`, the inhibition in test [1] is -4.22%; in test [2], -1.22%; in test [3] it was 0.09%; in test [4], 3.63%; in test [5], -0.97%; in [6] it was -1.11%. The inhibition in [7] is 2.6%; in [8] it was -0.28%; in [9] it was 4.26%; in test [10], 3.93%; in test [11] it was 0.25%; in [12], -0.46%. Besides, the inhibition in [13] was -2.36%; in test [14], 0.45%; in test [15], 1.78%; in [16] it was 3.03%; in test [17], 5.81%; in [18] it was 1.07%. Further, the inhibition in [19] was found to be 2.41%; in test [20], 0.41%.
